# About 220 (9.2%) of roughly 2,400 compounds were called active. The sample as a whole holds a higher share of actives than the screen did. A number with no mark means an inactive call.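 How the source made its calls: active means signal change above the mean of dofetilide-free buffer controls plus 3 SD, so a positive margin; inactive means the rest.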
# Experiment: nonspecific flux effects in parental CHO-K1, confirmation, counter-screen for hERG block protection project, cell-based, CHO-K1 parental line, FluxOR thallium flux (AID 1839);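 further: compounds applied alone with no dofetilide to cells lacking hERG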
# Conditions: CHO-K1 parental cells, FluxOR thallium flux fluorescence; at 10 µM
row,SMILES,"signal change vs control minus 3*SD hit threshold (margin above threshold, higher = more increase)"
1,CC(=O)NC(CSC(CC(=O)c1ccco1)c1ccc(C)cc1)C(=O)O (configuration not stated),-32.8%
2,COc1cccc(OC)c1C(=O)NC(=S)N1CCN(c2ccc(C(F)(F)F)cc2[N+](=O)[O-])CC1,-46.3%
3,O=c1[nH]c2ccc(S(=O)(=O)NCc3ccccc3)cc2[nH]1,-30.8%
4,COc1ccc(C(CC(=O)N2CCOCC2)c2c(O)cc(OC)cc2OC)cc1 (configuration not stated),-27.3%
5,CCOc1ccc2nc(/N=C/c3c(C)[nH]n(-c4ccc(C)cc4)c3=O)sc2c1,33.5% (active)
6,CC(=O)c1ccc2c(c1)OCCOCCOCCO2,-35.7%
7,CC(C)(C)Cc1nnc(NC(=O)c2ccco2)s1,-32.3%
8,O=C(NC(=S)Nc1cccnc1)c1cc2ccccc2o1,-7.1%
9,CCN(Cc1ccccc1)C(=S)NC(=O)c1ccccc1Br,27% (active)
10,NNC(=O)CNc1ccccc1Cl,-26%
11,CCCCN(CCCC)C(=S)NC(=O)c1ccccc1Cl,39.6% (active)
12,CCOC(=O)N1CCN(C(=O)c2ccc(Cl)c(S(=O)(=O)Nc3ccccc3)c2)CC1,-11.6%
13,C/C(=N\Nc1nc(C)c(C)s1)c1ccc([N+](=O)[O-])cc1,-17.3%
14,O=C(Nc1cccnc1)c1ccc(COc2cc(Cl)ccc2Cl)o1,-33.5%
15,Cc1cc(Br)c(NC(=O)COC(=O)C2CC2C)c(Br)c1 (configuration not stated),-27.2%
16,CCOc1ccc2nc(N3C(=O)/C(=C/c4ccccc4)NC3=S)sc2c1,-18.8%
17,O=C(O)CCCCCNc1nc(=S)[nH]c2ccccc12,-17.7%
18,CCCN(CCC)C(=S)NC(=O)c1ccc(-c2ccccc2)cc1,18.5% (active)
19,Cc1ccc(O)c(C(=O)CC(=O)c2ccccc2Cl)c1,-27.9%
20,O=C(c1c(O)c2ccccc2oc1=O)C1CCCCC1,-22%
21,Nc1nnc(SCC(=O)OCc2ccc(F)cc2)s1,-40.4%
22,COc1cc(/C=C/C(=O)N[C@@H](Cc2c[nH]c3ccccc23)C(=O)O)ccc1O,-19.7%
23,CC(=O)Cn1c(=O)c2c(nc3n2CCCN3Cc2ccccc2)n(C)c1=O,-25.8%
24,Cc1cc(NC(=O)/C(C#N)=C/c2ccco2)n(-c2ccccc2)n1,-40.7%
25,COc1ccc(Cc2c(O)nc(SCC(C)C)[nH]c2=O)cc1,-32.4%
26,COc1cccc(OCC(=O)NNC(=O)C(=O)Nc2ccc(OC)cc2OC)c1,-21.1%
27,CC(C)Cn1c(=S)[nH]c2cc(Cl)ccc21,-22.1%
